ATXN2 expr inh = ATXN2 expression inhibition. AID 1745845. 0.72% of 360,000 active. Potency, µM (series often up to 57 µM), for inactives: top-dose activity change, negative = inhibition, actives largely listed as inhibitors. HEK-293 ATXN2-luciferase reporter, luminescence, 24 h; note: % is set by controls: 0 for no effect and ±100 for the full control effect; nearly all actives have a fitted effect of over 55% in size
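qHTS (up to 57 uM final) was run with 24 h compound exposure of reporter cells at 37 °C. Each well was multiplexed: SteadyGlo luminescence measured ATXN2-luciferase expression after a fluorogenic Gly-Phe-AFC viability readout (25 uM final).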
S2 tox = viability counter-screen for ATXN expression inhibitors; S2 cells (HEK-293 line with an ATXN2-luciferase reporter) viability, CellTiter-Fluor protease fluorescence, 24 h; 0.49% of 400,000 active; Potency, µM (highest dose often 56.7 µM), usual class: cytotoxic; note: nearly all actives have a fitted effect of over 40% in size
TDP1 cell noCPT = qHTS for Inhibitors of human tyrosyl-DNA phosphodiesterase 1 (TDP1): qHTS in cells in absence of CPT | DT40 Tdp1-/- hTDP1 cells, no CPT, ATP luminescence, 48 h | Potency, µM (titrated, usually from 46.2 µM), without a hit: top-dose activity change, negative = growth inhibition, actives largely listed as inhibitors | 15% of 420,000 active | AID 686978, 2013; note: % is set by controls: 0 for no effect and ±100 for the full control effect; nearly all actives have a fitted effect of over 55% in size
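Growth kinetics read by CellTiter-Glo luminescence after ≥48 hr at 37 °C. Cells: DT40 Tdp1-/- stably carrying human TDP1, 400 per well, compound exposure in the absence of CPT (DMSO vehicle).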
DT40 TDP1 CPT = DT40-hTDP1 cell growth loss with CPT. Potency, µM (titrated, usually from 46.2 µM), inactives show at the top dose activity change, negative = growth inhibition, hits mostly inhibitors. chicken DT40 Tdp1-/-;hTDP1 cells + 20 nM CPT, ATP luminescence, 48 h. 12% of 420,000 active; note: % is set by controls: 0 for no effect and ±100 for the full control effect; nearly all actives have a fitted effect of over 55% in size
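Chicken DT40 Tdp1-/- cells complemented with human TDP1, 400 cells/well, exposed to compounds plus 20 nM camptothecin for at least 48 h at 37 C; viability read as ATP content by CellTiter-Glo luminescence.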
TGFb inhibitor = inhibitors of TGF-b signaling. AID 588855. 1.2% of 410,000 active. Potency, µM (series often up to 46.1 µM), for the others: at the highest dose activity, negative = inhibition, usual class: inhibitors. HepG2 CAGA-GFP TGF-b/SMAD3 reporter, GFP fluorescence, 18 h; TGF-beta stimulated, 500 pg/mL final; note: % is set by controls: 0 for no effect and ±100 for the full control effect; nearly all actives have a fitted effect of over 65% in size
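HEPG2 CAGA-GFP, 1000 cells/well; 2 h settle, 37 C; cpd via pin tool; TGF-b 500 pg/mL final; 18 h, 37 C; GFP imaging ex488/em500-530; %Activity normalised to -TGF-b and +DMSO controls; CRC fit, curve class.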
HepG2 tox = counter-screen for TGF-b inhibitors: cytotoxicity in HepG2 cells; HepG2 CAGA-GFP viability, ATP luminescence, 18 h; Potency, µM (titrated, usually from 46.1 µM), inactives show at the highest dose activity change, negative = cytotoxicity, actives largely listed as cytotoxic; 0.76% of 410,000 active
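HepG2 CAGA-GFP cells (1000/well, DMEM with 1% FBS) received compound, then TGF-beta at 500 pg/mL final, and were incubated 18 hours at 37 degrees C. Viability was read by CellTiter-Glo luminescence. Media-only wells were set as complete cell-killing and DMSO as no toxicity.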
* marks the source's active call; other numbers are inactive results; i = inactive; ? = inconclusive; . = no result given; ! = a repeat was not active. A selection: hits, their analogues and other compounds. The true share with any hit is near 17%. Calls come from the whole dose curve; as a rule, active = well fitted curve in the direction sought with a large enough effect; inconclusive = small, poorly fitted or top-dose-only effect, or another doubt; inactive = no such curve, though single readings can be large; an effect the other way counts as inactive or inconclusive. Potency is the fitted concentration of half-maximal effect.

SMILES | ATXN2 expr inh | S2 tox | TDP1 cell noCPT | DT40 TDP1 CPT | TGFb inhibitor | HepG2 tox
COc1ccc(NC(=O)Nc2cccc3c2O[C@H](CN(C)C(=O)NC2CCCCC2)[C@@H](C)CN([C@H](C)CO)C3=O)cc1 | 9.9% | i | ? | ? | ? | -21.3%
CC[C@H](CO)NC(=O)[C@H]1C=C2c3cccc4[nH]cc(c34)C[C@@H]2N(C)C1 | . | i | . | . | . | .
CN1CCN(c2ccc(/C=C3\C(=O)NC(=S)N(c4cccc(Br)c4)C3=O)o2)CC1 | -18.2% | ? | 16.4µM* | 16.4µM* | 43.2% | -3.1%
Cn1c(=O)oc2cc(S(=O)(=O)NCCN3CCN(c4ccccc4)CC3)ccc21 | 5.2% | i | -26.3% | ? | -17.5% | -26.8%
CCc1ccc(NC(=O)c2cccn(Cc3cccc([N+](=O)[O-])c3)c2=O)cc1 | -0.7% | i | 20.6µM* | -19.2% | -7.4% | -23.5%
CC(C)(C)c1ccc(O)c(N=Cc2c(O)ccc3ccccc23)c1 | ? | ? | 16.4µM* | 25.9µM* | ? | -36.3%
O=C(NC1CCCCC1)N1Cc2cc(-c3cccc(F)c3)ccc2-n2nncc2C1 | -3.4% | i | ? | -25.9% | ? | -18.2%
C[C@H]1CNC(=O)c2c(C(=O)Nc3cccc(Cl)c3)ncn21 | 5.1% | i | ? | -7.2% | -7.9% | 30.6%
COc1cccc(C(=O)C2CN(C)CC2c2ccc(Cl)cc2)c1 (configuration not stated) | -16.9% | i | ? | ? | -21.3% | -4.4%
CC1CCC(NC(=O)CN2CCN(S(=O)(=O)c3ccc(Br)s3)CC2)CC1 (configuration not stated) | . | i | 16.4µM* | 16.4µM* | -12.5% | -22.7%
CCN(CC)CCO[C@H]1CC[C@@]2(C)C(=CC[C@@H]3[C@@H]2CC[C@]2(C)C(=O)CC[C@@H]32)C1 | . | . | 2.66µM* | 23.7µM* | . | .
C[C@H](N)Cc1cnc[nH]1 | . | . | -10.8% | -2.1% | . | .
Cc1cccc(NC(=O)c2ncn3c2C(=O)NC[C@H]3C)c1 | 1.5% | i | ? | -23.8% | -15.2% | 3.8%
N#CC[N+]1(CCCNP2(=O)C=C(c3ccccc3)OC(c3ccccc3)=C2)CCOCC1 | -15.1% | i | 1.5% | 2.0% | -4.4% | -3.6%
COc1ccc(NC(=O)N2C[C@@H]3C[C@@H](C2)c2cccc(=O)n2C3)cc1 | 0.6% | i | 1.9% | 12.5% | 27.0% | -3.8%
CCOC(=O)[C@]12Cc3cc(C)ccc3[C@H]1N(CCC(=O)OC)C(=O)c1ccccc12 | -28.6% | 17.8µM* | 16.4µM* | 23.1µM* | . | .
CCOC(=O)[C@]12Cc3cc(C)ccc3[C@H]1N(C1CCCCC1)C(=O)c1ccccc12 | 4.47µM* | 3.55µM* | 2.91µM* | 2.31µM* | . | .
Cc1cc(OCC(=O)N[C@@H](Cc2ccccc2)C(=O)O)c2c3c(c(=O)oc2c1)CCC3 | 1.2% | i | -2.5% | -0.9% | -2.3% | -8.9%
CO[C@H]1CCC(O[C@H]2C[C@H]([C@]3(C)CC[C@]4(C[C@H](O)[C@@H](C)[C@@H]([C@@H](C)C=C(C)C(=O)[C@H](C)C[C@H](C)C(=O)O)O4)O3)O[C@]3(O[C@@H]([C@H]4O[C@@](O)(CO)[C@H](C)C[C@H]4C)C[C@H]3C)[C@H]2C)O[C@H]1C (some centres not stated) | 3.06µM* | . | . | . | . | .
CCOC(=O)[C@]12Cc3ccc(C)cc3[C@H]1N(C1CCCCC1)C(=O)c1ccccc12 | 11.2µM* | 12.6µM* | 2.31µM* | 2.59µM* | . | .
O=[N+]([O-])c1ccc(N2CCOCC2)c([N+](=O)[O-])c1 | -16.1% | ? | -10.8% | -2.3% | 0.0% | -1.8%
CCN1C[C@]2(C)CC[C@H](OC)[C@@]34[C@@H]2[C@H](OC(C)=O)[C@]2(OCO[C@@]25C[C@@H](OC)[C@@H]2C[C@@]3(O)[C@H]5[C@@H]2OC)[C@H]14 | . | i | . | . | . | .
CCCCCCCn1c(=O)c(C(=O)Nc2cnccn2)c(O)c2ccccc21 | ? | i | 0.581µM* | 0.82µM* | -20.7% | 4.3%
COC(=O)c1ccc(NC(=O)CSc2nc3ccc(N4C(=O)C5C6C=CC(C6)C5C4=O)cc3s2)cc1 (configuration not stated) | ? | ? | 18.4µM* | 20.6µM* | -6.5% | -39.3%
Cc1ccc(-n2nc(C)cc2NC(=O)COc2cc(C)cc3oc(=O)c4c(c23)CCC4)cc1 | -19.0% | i | 29.1µM* | ? | -6.5% | -16.9%
SMILES | ATXN2 expr inh | S2 tox | TDP1 cell noCPT | DT40 TDP1 CPT | TGFb inhibitor | HepG2 tox
O=C(CCN1CC=C(c2ccccc2)CC1)NCc1ccccc1 | . | i | -29.0% | -8.3% | 0.3% | -5.3%
O=C(C1CCCN(Cc2ccc(Cl)cc2)C1)N1CCCCC1 (configuration not stated) | -26.4% | i | 11.0% | -29.6% | 0.0% | 2.0%
COC(=O)C(O)(c1ccc(N(C)C(=O)c2ccc(Cl)c(Cl)c2)cc1)C(F)(F)F (configuration not stated) | 0.0% | i | ? | ? | -5.1% | -19.5%
CC(=O)N1CCN(c2ccc(OC[C@H]3CO[C@](Cn4ccnc4)(c4ccc(Cl)cc4Cl)O3)cc2)CC1 | ? | ? | 6.31µM* | 6.31µM*! | ? | -59.5%
Cc1cccc(N(CC(=O)NCCSc2ccc(Cl)cc2)S(=O)(=O)c2ccccc2)c1C | . | . | ? | ? | ? | -20.2%
CC(=O)Nc1ccc(OC(=O)N2CCN(/[N+]([O-])=N/Oc3ccc([N+](=O)[O-])cc3[N+](=O)[O-])CC2)cc1 | . | . | . | . | ? | -100.7%
CC(OC(=O)COc1ccc(Nc2ccccc2)cc1)C(=O)N(C)c1ccccc1 (configuration not stated) | -13.7% | i | ? | ? | -7.0% | 3.0%
CC(C)Cn1c(=O)oc2ccccc21 | 7.4% | i | -2.0% | 7.6% | ? | 6.2%
N[C@@H](Cc1ccc(Oc2cc(I)c(O)c(I)c2)c(I)c1)C(=O)O | 3.3% | i | -4.6% | 13.9% | . | .
C=C1C(=O)O[C@@H]2C[C@@H](C)[C@@H]3C4OC4C(=O)[C@@]3(C)[C@@H](O)[C@H]12 (some centres not stated) | 3.16µM* | 3.55µM* | 0.517µM* | 1.03µM* | 2.82µM* | -87.8%
Cc1cc(OCC(=O)O)c2c3c(c(=O)oc2c1)CCCC3 | 7.5% | i | -6.6% | 5.0% | -3.8% | -0.9%
CN1[C@@H]2CC[C@H]1CC(O)C2 (some centres not stated) | . | i | . | . | . | .
CCCCCSc1cc(OC)c(CCN)cc1OC | -13.1% | ? | 2.91µM* | 5.8µM* | ? | -101.0%
C/C(=N\Nc1ccccc1)c1c(O)n(C)c(=O)n(C)c1=O | -7.4% | i | -7.1% | 4.1% | -11.7% | 1.0%

Source: PubChem (National Center for Advancing Translational Sciences (NCATS))
